This is an account of results in PubChem BioAssay (Tox21).

Each structure is given as a SMILES string. Results filed as inconclusive are left out. Values without a mark were called inactive. Activity calls are given as the source filed them. Unless noted, calls follow the shape of the dose curve; as a rule, active = well fitted curve in the direction sought with a large enough effect in the repeat runs; inconclusive = weak or mixed curves; inactive = no such curve, though single readings can be large; an effect the other way counts as inactive or inconclusive.

A short description of assay [1]: qHTS assay to identify small molecule agonists of the vitamin D receptor (VDR) signaling pathway - cell viability counter screen (AID 743224). Also: series mostly up to about 63 µM; nearly all actives have a fitted effect of over 50% in size. Summed up: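 Counter screen run in the same wells as the VDR-bla reporter assay: CellTiter-Glo luminescence, 30 min at room temperature, after 16 h compound treatment at 37C of cells pre-plated for 4 h.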
A short description of assay [2]: qHTS assay to identify small molecule antagonists of the vitamin D receptor (VDR) signaling pathway - cell viability counter screen (AID 743225). Also: nearly all actives have a fitted effect of over 50% in size. Summed up:
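Cytotoxicity toward the VDR-bla HEK 293T line was scored by ATP-based CellTiter-Glo luminescence, read in the wells already used for the beta-lactamase readout after 16 h compound treatment under 3 nM 1-alpha,25-dihydroxyvitamin D3 stimulation.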
A general note: Quantitative high-throughput screening tests each substance at several concentrations.

Assay [3] in a line: qHTS assay to identify small molecule agonists of the NFkB signaling pathway (AID 1159509; active = well fitted curve in the direction sought with a large enough effect in the signal ratio in the repeat runs, not every such curve was filed as active; the % refers to the signal ratio; also: series mostly up to about 61 µM). Summed up:
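Pathway activation was measured in ME-180 cells stably expressing beta-lactamase under NF-kB response element control. Substrate cleavage was read as the 460/530 nm emission shift after 5 hr compound incubation.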

Assay [4] can be described thus: qHTS assay to identify small molecule agonists of the endoplasmic reticulum stress response signaling pathway (AID 1159516; active = well fitted activation curve with a large enough effect in the signal ratio in the repeat runs, not every such curve was filed as active; the % refers to the signal ratio). In short, it runs like this: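 Ratiometric FRET readout (405 nm excitation; 460 and 530 nm emission) of a beta-lactamase gene driven by the ER stress response element, after 2 hr substrate loading. HeLa ESRE-bla cells were seeded overnight and treated with compounds for only 5 hr at 37 C.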

Assay [5] in a line: qHTS assay to identify small molecule agonists of the endoplasmic reticulum stress response signaling pathway - cell viability counter screen (AID 1159517; calls by dose curve; also: series mostly up to about 61 µM; nearly all actives have a fitted effect of over 50% in size). In short, it runs like this:
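Cpd-treated ESRE-bla HeLa (5 hr, 37 C) → LiveBLAzer 2 hr RT → CellTiter-Glo 30 min RT → luminescence.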

Assay [6] can be described thus: qHTS assay to identify small molecule antagonists of the retinoid-related orphan receptor gamma (ROR-gamma) signaling pathway - cell viability counter screen (AID 1159520). Also: nearly all actives have a fitted effect of over 50% in size. In short, it runs like this:
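Tet-on ROR gamma CHO cells (1,000/well) were plated 4 hr, given compounds in DMSO for 2 hr at 37 C, then induced with 1 uM final doxycycline for 16 hr. Viability was read as ATP by CellTiter-Glo luminescence after 30 min.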

Assay [7] has as its target Nuclear receptor ROR-gamma (Homo sapiens) (UniProt P51449). As to the kind of experiment: qHTS assay to identify small molecule antagonists of the retinoid-related orphan receptor gamma (ROR-gamma) signaling pathway (AID 1159521; also: nearly all actives have a fitted effect of over 50% in size; also: potency is read from the fitted curve at half-maximal effect). In short, it runs like this: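 Readout: ONE-Glo luciferase luminescence, 30 min at room temperature. System: Tet-on RORγ CHO, RORE-LUC. Sequence: compound 2 h, doxycycline 1 uM final, 16 h at 37 C.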

The nature of assay [8]: qHTS assay to identify small molecule agonists of the AP-1 signaling pathway - cell viability counter screen (AID 1159525; calls by dose curve; also: nearly all actives have a fitted effect of over 55% in size). In short, it runs like this:
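Each titration point was normalised to DMSO and tetra n-octyl ammonium bromide controls. The read was Cell Titer Glo luminescence after 30 min at RT, following 5 h compound exposure of ME-180 AP-1-bla cells at 37 °C.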

Assay [9] addresses Retinoic acid receptor RXR-alpha (Homo sapiens) (UniProt P19793). As to the kind of experiment: qHTS assay to identify small molecule agonists of the RXR signaling pathway (AID 1159527; calls by dose curve; also: nearly all actives have a fitted effect of over 35% in size). In short, it runs like this:
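Reporter activation is measured as beta-lactamase activity via FRET substrate cleavage (emission 460/530 nm) in HEK 293T cells expressing an RXR-alpha-driven bla construct, following 16 hr compound exposure at 37 C.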

A short description of assay [10]: qHTS assay to identify small molecule agonists of the RXR signaling pathway - cell viability counter screen (AID 1159529). Summed up:
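Tox21 10K compounds were tested for cytotoxicity against GeneBLAzer RXR-alpha HEK 293T cells grown in 2% charcoal-stripped FBS. Exposure lasted 16 hr at 37 C, 5% CO2; viability read by CellTiter-Glo luminescence.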

Assay [11] is described as follows: qHTS assay to identify small molecule antagonists of the retinoid acid receptor (RAR) signaling pathway - cell viability counter screen (AID 1159551). Also: nearly all actives have a fitted effect of over 35% in size. In short, it runs like this: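 Cytotoxicity counter screen: ATP content quantified by CellTiter-Glo luminescence in C3RL4 cells treated 6 hr at 37 C with compound and retinol (1 uM final). Cells plated at 1,000/well and cultured overnight before dosing.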

Assay [12] can be described thus: qHTS assay to identify small molecule antagonists of the retinoic acid receptor (RAR) signaling pathway (AID 1159552; also: nearly all actives have a fitted effect of over 50% in size; also: potency is read from the fitted curve at half-maximal effect). In short, it runs like this:
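Overnight-plated C3RL4 reporter cells get compound, then retinol to 1 uM final; plates sit 6 hr at 37 C, 5% CO2. A luciferase reagent is added and light output recorded after 30 min at room temperature.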

Assay [13] is described as follows: qHTS assay to identify small molecule agonists of the AP-1 signaling pathway (AID 1159526; calls by dose curve).
The nature of assay [14]: qHTS assay to identify small molecule agonists of the retinoic acid receptor (RAR) signaling pathway (AID 1159553). Summed up:
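Luminescence was measured 30 min after luciferase reagent addition at room temperature. Before that, C3RL4 reporter cells (1,000 per well, plated overnight) were treated with compound for 6 hr at 37 C and 5% CO2.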

A short description of assay [15]: qHTS assay to identify small molecule antagonists of the estrogen related receptor (ERR) signaling pathway - cell viability counter screen (AID 1224818).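 Also: series mostly up to about 46 µM; viability measured after 17.5 h of compound exposure.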 Summed up:
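Cytotoxicity counter screen: fluorescence from CellTiter-Fluor, added after 17.5 h compound exposure at 37 C and read 30 min later. ERR cell line seeded at 2,000 cells/well, preincubated 6 h before dosing.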

The nature of assay [16]: qHTS assay to identify small molecule antagonists of the estrogen related receptor (ERR) signaling pathway (AID 1224819). Summed up: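 LOPAC library screened for antagonism as reduced One-Glo luminescence in ERR reporter cells (2,000/well). Compounds were added after 6 h pre-incubation and left 18 h at 37C; reading followed a 30 min room-temperature reagent step.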
Assay [17] can be described thus: qHTS assay to identify small molecule agonists of the estrogen related receptor (ERR) signaling pathway (AID 1224820). Summed up:
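An ERR cell line provided by NTP was seeded at 2,000 cells per well and allowed to settle for 6 h before compounds in DMSO were added. After 18 h at 37 C, luciferase activity was measured by One-Glo luminescence.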

In assay [18] the test system is estrogen-related receptor alpha (ERRalpha) with PGC-1alpha coactivator, human. As to the kind of experiment: qHTS assay to identify small molecule antagonists of the estrogen related receptor signaling pathway with the pleiotropic PPARgamma coactivator (PGC) (AID 1224821; calls by dose curve). In short, it runs like this:
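A PGC/ERR cell line supplied by NTP is seeded, allowed 6 h at 37 C, and treated with test compounds in DMSO for 18 h. Signal is then measured as luciferase luminescence using One-Glo.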

A short description of assay [19]: qHTS assay to identify small molecule antagonists of the estrogen related receptor signaling pathway with the pleiotropic PPARgamma coactivator (PGC) cell viability counter screen (AID 1224822; also: series mostly up to about 46 µM). In short, it runs like this: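 Viability counter-screen read by fluorescence intensity after 30 min with CellTiter-Fluor at 37 C; PGC/ERR reporter cells were exposed to compounds for 17.5 h at 37 C following a 6 h preincubation.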

Sequence of Retinoic acid receptor RXR-alpha (Homo sapiens) (P19793 whole entry, looked up): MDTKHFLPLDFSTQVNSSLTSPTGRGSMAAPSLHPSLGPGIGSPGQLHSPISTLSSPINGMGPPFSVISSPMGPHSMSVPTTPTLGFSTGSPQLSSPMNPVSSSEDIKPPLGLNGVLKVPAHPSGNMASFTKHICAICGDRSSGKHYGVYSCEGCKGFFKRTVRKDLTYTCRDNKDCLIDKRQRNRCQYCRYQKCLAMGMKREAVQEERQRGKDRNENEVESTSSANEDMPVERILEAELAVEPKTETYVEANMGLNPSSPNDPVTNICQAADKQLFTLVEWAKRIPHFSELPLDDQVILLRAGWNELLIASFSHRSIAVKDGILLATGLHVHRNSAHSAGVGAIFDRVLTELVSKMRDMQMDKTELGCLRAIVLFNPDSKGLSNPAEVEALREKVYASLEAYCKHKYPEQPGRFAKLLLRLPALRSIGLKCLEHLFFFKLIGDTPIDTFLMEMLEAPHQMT

In the case of `O=C(CBr)c1ccccc1`, the Potency entry in assay [1], in assay [2], in [5], in assay [6], in assay [7] and in assay [8] was “inactive” in each case. Moreover, the Potency entry in assay [9], in [10], in assay [11] and in assay [12] was “inactive” throughout. The compound was called inactive in assay [3] and in [4].

For `Clc1cccc2ccccc12`, the Potency result in assay [1], in assay [2], in [5], in assay [6], in [7] and in [8] was “inactive” in each case. Further, the Potency result in assay [9], in assay [10] and in [11] was “inactive” throughout. Further, the result in [3], in [4] and in assay [13] was inactive.

In the case of `CC(C)(CCl)C(=O)Cl`, the Potency result in assay [1], in assay [5], in [6], in assay [7], in assay [8] and in assay [10] was “inactive” in each case. Besides, the Potency result in assay [11] and in [12] was “inactive” throughout. Also, the call in assay [3] and in [4] was inactive.

On to `CCCCC(CC)COP(=O)(Oc1ccccc1)Oc1ccccc1` (stereo not drawn), for which the Potency result in assay [2], in assay [5], in [6], in assay [7], in assay [8] and in assay [11] was “inactive” each time. Also, the Potency entry in [12] and in assay [14] was “inactive” each time. In addition, the compound was called inactive in assay [3] and in assay [4].

Take `C=CC(=O)OCC(C)C`: the Potency entry in [1], in [2], in assay [5], in assay [6], in assay [7] and in [8] was “inactive” each time. In addition, the Potency result in [9], in assay [10] and in assay [11] was “inactive” each time. For the same compound, the call in assay [3], in [4] and in assay [13] was inactive.

For the compound `C=CC(=O)OCC(C)O` (stereo not drawn), the Potency entry in assay [1], in assay [2], in [5], in assay [6], in assay [7] and in [8] was “inactive” throughout. Besides, the Potency result in [9], in assay [10], in assay [12] and in assay [14] was “inactive” throughout. Moreover, the outcome in assay [3], in assay [4] and in assay [13] was inactive.

Take `CCCCOC(=O)c1ccccc1C(=O)OCc1ccccc1`: the Potency result in assay [1], in assay [2], in assay [5], in [6], in assay [7] and in assay [8] was “inactive” throughout. The Potency entry in assay [10], in assay [11], in assay [12], in assay [14], in [18] and in [19] was “inactive” each time. Further, the compound was classed as inactive in assay [3], in assay [4], in assay [13], in assay [15], in assay [16] and in assay [17].

With `N#Cc1cc(I)c(O)c(I)c1`, the result in assay [3], in [4] and in assay [13] was inactive. For the same compound, the Potency result in assay [5], in [6], in assay [8], in [11] and in assay [14] was “inactive” each time. Besides, the Potency in assay [7] is 24.3 µM (active); in [12], 68.6 µM (active).

Regarding `N#C/C(N)=C(/N)C#N`, the Potency result in assay [1], in assay [2], in assay [5], in assay [6], in assay [7] and in [8] was “inactive” each time. For the same compound, the Potency result in assay [9], in assay [10], in assay [11] and in [12] was “inactive” throughout. Moreover, the outcome in [3], in assay [4] and in assay [13] was inactive.

`CCOP(=O)(OCC)SCCSCC`: the Potency entry in assay [1], in assay [2], in assay [5], in assay [6], in assay [7] and in assay [8] was “inactive” each time. The Potency entry in assay [9], in assay [10], in assay [11] and in assay [14] was “inactive” in each case. Besides, the outcome in assay [3], in assay [4] and in assay [13] was inactive.
